Results filed as inconclusive are left out. Activity calls are given as the source filed them. Calls follow the shape of the dose curve; as a rule, active = well fitted curve in the direction sought with a large enough effect; inconclusive = small, poorly fitted or top-dose-only effect, or another doubt; inactive = no such curve, though single readings can be large; an effect the other way counts as inactive or inconclusive.
Columns and labels:
[1] = biological target: Cellular tumor antigen p53 (Homo sapiens) (UniProt P04637); assay: Primary qHTS for small molecule compounds that upregulate eGFP-tagged delta133p53alpha (in N-terminal) cells. (AID 2060322); conditions: NCI-H358 eGFP-delta133p53alpha fluorescence, 24 h; activation: hits give high values;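 also: cells pre-induced with doxycycline then dosed without doxycycline; series mostly up to about 56 µM; 0% = DMSO vehicle and 100% = reference activator; nearly all actives have a fitted effect of over 75% in size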
In short: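 NCI-H358 cells pre-induced 24 h with 10 ng/ml doxycycline for eGFP-delta133p53alpha, plated dox-free and exposed 24 h at 37C to titrated compounds. Fixed, Hoechst-stained; gated GFP peak intensity by laser scanning cytometry, normalized to DMSO (0%) and 57.5 uM 5-azacytidine (100%).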

[2] = biological target: Aldehyde dehydrogenase, mitochondrial (Homo sapiens) (UniProt P05091); assay: qHTS for Inhibitors of the Aldehyde Dehydrogenase Family (ALDH2) Primary screen (AID 2061308);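 also: plate controls were vehicle for no effect and reference inhibitor for full effect; nearly all actives have a fitted effect of over 55% in size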
[3] = biological target: Retinaldehyde dehydrogenase 3 (Homo sapiens) (UniProt P47895); assay: qHTS for Inhibitors of the Aldehyde Dehydrogenase Family (ALDH1A3) Primary screen (AID 2061315);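 also: plate controls were DMSO vehicle for no effect and reference inhibitor for full effect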

Chain of Cellular tumor antigen p53 (Homo sapiens) (P04637 whole entry, looked up): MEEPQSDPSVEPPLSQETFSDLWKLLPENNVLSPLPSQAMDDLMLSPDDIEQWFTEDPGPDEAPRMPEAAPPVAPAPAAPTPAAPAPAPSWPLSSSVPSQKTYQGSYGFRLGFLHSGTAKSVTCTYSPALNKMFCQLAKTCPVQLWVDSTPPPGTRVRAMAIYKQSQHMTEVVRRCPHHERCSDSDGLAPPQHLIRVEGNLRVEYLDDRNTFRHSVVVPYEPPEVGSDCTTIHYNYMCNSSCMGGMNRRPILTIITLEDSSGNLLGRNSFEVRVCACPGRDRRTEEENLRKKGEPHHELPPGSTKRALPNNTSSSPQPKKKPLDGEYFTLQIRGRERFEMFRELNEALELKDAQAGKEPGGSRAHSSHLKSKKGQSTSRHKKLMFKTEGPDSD

COC1CC/C=C(\C)C(=O)Nc2cc(O)cc(c2)CC(C)CC(OC)C(O)C(C)/C=C(\C)C1OC(N)=O (centres undefined)
inactive: activation [1] 6.87% | Potency [2] | Potency [3]

C=C[C@H]1[C@H](O[C@@H]2O[C@H](CO)[C@@H](O)[C@H](O)[C@H]2O)OC=C(C(=O)OC)[C@H]1C[C@@H]1c2cc(O)c(O)cc2CCN1C(C)=O
inactive: activation [1] -6.11% | Potency [2] | Potency [3]

O=C1Nc2ccccc2C(O)(c2ccccc2)C1O (centres undefined)
inactive: activation [1] 0.763% | Potency [2] | Potency [3]

— PubChem BioAssay (NCATS)
